According to ChEMBL document CHEMBL1157539, “Thousands of chemical starting points for antimalarial lead identification” (Nature, 2010):

Columns and labels:
Format in all cases: functional
Plasmodium falciparum [1] = test: GSK_TCMDC: Inhibition of Plasmodium falciparum 3D7 in whole red blood cells, using parasite LDH activity as an index of growth. Test compounds present at 2uM
Plasmodium falciparum [2] = test: GSK_TCMDC: Inhibition of Plasmodium falciparum Dd2 in whole red blood cells, using parasite LDH activity as an index of growth. Test compounds present at 2uM
HepG2 = test: GSK_TCMDC: Percent inhibition of human HepG2 cell line. Test compounds present at 10uM.

| SMILES | Inhibition (Plasmodium falciparum [1]) [%] | Inhibition (Plasmodium falciparum [2]) [%] | Inhibition (HepG2) [%] |
| --- | --- | --- | --- |
| CN1CCc2cc(CN3CC4(C)CC3CC(C)(C)C4)c(O)cc2C(c2ccccc2)C1.Cl (stereo not given) | 98 | 88 | 0 |
| CN(Cc1ccc(-c2ccc(C(F)(F)F)cc2)cc1)C(=O)Cn1c(CCc2cccc(F)c2F)cc(=O)c2ccc(OCCCN3CCCCC3)cc21.O=C(O)C(O)C(O)C(=O)O | 100 | 90 | 79 |
| NC(=O)c1ccc(C(=O)Nc2cccc(-c3ccc(-c4nc5cc(C(F)(F)F)ccc5[nH]4)cc3)c2)cc1 | 100 | 31 | 35 |
| Cl.NC1CCN(Cc2cccc(-c3ccc(-c4nc5cc(C(F)(F)F)ccc5[nH]4)cc3)c2)C1 (stereo not given) | 99 | 97 | 21 |
| CC(=O)Nc1ccc(OCCCCN(Cc2ccccc2C(F)(F)F)c2ccc(C#N)c(C(F)(F)F)c2)cc1 | 80 | 47 | 0 |
| Cc1cc(=NN=Cc2ccccc2F)c2cc(C(F)(F)F)ccc2[nH]1 | 100 | 67 | 5 |
| Cc1cnc(C(=O)Nc2cccc(-c3cccc(-c4nc5cc(F)ccc5[nH]4)c3)c2)cn1 | 99 | 24 | 25 |
| Cl.N#Cc1ccc2c(c1)CCN(CCC1CCC(NC(=O)c3cc4ccc(Cl)cc4[nH]3)CC1)C2 (stereo not given) | 100 | 0 | 5 |
| CCN(CC)CCN(Cc1ccc(-c2ccc(C(F)(F)F)cc2)cc1)C(=O)Cn1c(CCc2cc(F)ccc2F)nc(=O)c2ccccc21.O=C(O)C(O)C(O)C(=O)O | 98 | 52 | 42 |
| CN(C)c1ccc(CN2CCC(NC(=O)c3ccc(-c4ccccc4Cl)s3)CC2)cc1.O=C(O)C(F)(F)F | 82 | 27 | 35 |
| CN1CCN(c2ccnc3ccc(NC(=O)Cc4ccc(Br)c5ccccc45)cc23)CC1 | 96 | 99 | 8 |
| CCn1cc(-c2cc(C(=O)Nc3ccc(OC)cc3C)c3ccccc3n2)c(C)n1 | 97 | 100 | 0 |
| C=CCOC(=O)N1CCC(CNCc2cccc(-c3ccc(-c4nc5ccccc5[nH]4)s3)c2)C1.O=C(O)C(F)(F)F (stereo not given) | 99 | 63 | 9 |
| CCNC(=O)c1cc(S(=O)(=O)N2CCN(c3ccccn3)CC2)cs1 | 97 | 94 | 7 |
| CN=c1nc(NN=Cc2ccccc2Cl)[nH]c(=Nc2cccc(C(F)(F)F)c2)[nH]1.Cl | 84 | 0 | 12 |
| C(=C(c1cccs1)c1cccs1)c1ccc(CNC2CCN(Cc3ccccc3)CC2)cc1.Cl | 98 | 21 | 40 |
| CCCOc1c(CCNCCCCNCCc2ccc3ccccc3c2OCCC)ccc2ccccc12.CS(=O)(=O)O | 100 | 78 | 100 |
| Cc1cccc2nc(-c3ccc(-c4cccc(CN5CCCCC5)c4)s3)[nH]c12.O=C(O)C(F)(F)F | 100 | 92 | 11 |
| COc1ccc2nccc([C@@H](O)CN3CCC(NCc4ccc5c(c4)sc(=O)n5C)CC3)c2c1.O=C(O)C(=O)O | 100 | 72 | 10 |
| O=C(O)C(F)(F)F.O=S(=O)(NC1CCCCN(Cc2ccccc2O)C1)c1ccc(C(F)(F)F)cc1 (stereo not given) | 84 | 39 | 1 |

| SMILES | Inhibition (Plasmodium falciparum [1]) [%] | Inhibition (Plasmodium falciparum [2]) [%] | Inhibition (HepG2) [%] |
| --- | --- | --- | --- |
| CCN1CCC(N(Cc2ccc(-c3ccc(C(F)(F)F)cc3)o2)C(=O)Cn2c(CCc3cccc(F)c3F)nc(=O)c3ccccc32)CC1.O=C(O)C(O)C(O)C(=O)O | 91 | 88 | 45 |
| COc1ccc(CCN(C)CCCCNC(=O)c2ccc(NC(=O)c3ccc(Cl)cc3)cc2)c(OC)c1 | 87 | 0 | 12 |
| FC(F)(F)c1ccc(NC(=S)N2CCC(CCN3CCC(c4c[nH]c5ccccc45)CC3)CC2)cc1 | 98 | 37 | 44 |
| COc1ccc2nc(C)cc(Nc3ccc(Oc4ccc5ccccc5c4)c(Cl)c3)c2c1 | 100 | 99 | 40 |
| CN1CCCc2ccc(NC(=O)c3ccc(-c4cc(C(F)(F)F)nn4C)s3)cc2C1.O=C(O)C(F)(F)F | 88 | 34 | 16 |
| O=C(/C=C/c1ccc(Cl)c(Cl)c1)NCCCCN1CCCN(C(=O)Nc2ccc(Cl)c(Cl)c2)CC1 | 96 | 1 | 22 |
| O=C(Nc1ccc(-c2nc3ccccc3[nH]2)cc1)c1cncc(Br)c1 | 95 | 49 | 35 |
| CCc1cc(NCc2ccncc2)nc(Nc2ccc(F)cc2)n1 | 92 | 17 | 8 |
| COC(=O)[C@@H](NC(=O)[C@@H](Nc1ccc(C#N)c2ccccc12)C(C)(C)C)c1ccc(O)cc1 | 100 | 74 | 0 |
| CCN(CC)CCN(Cc1ccc(-c2ccc(C(F)(F)F)cc2)cc1)C(=O)Cn1c(CCc2cccc(F)c2F)nc(=O)c2ccc(C)cc21.O=C(O)C(O)C(O)C(=O)O | 99 | 58 | 39 |
| O=C(Nc1ccccc1Oc1ccccc1)NC1CCN(c2ccnc3cc(Cl)ccc23)C1.O=C(O)C(F)(F)F (stereo not given) | 99 | 74 | 0 |
| Cc1nc(N)nc(N)c1-c1ccc2ccccc2c1 | 97 | 2 | 60 |
| O=C(CN1CCC2(CCC1=O)CC(=O)c1ccccc1O2)NCCN1CCOCC1 (stereo not given) | 100 | 0 | 6 |
| Cc1cccc2nc(-c3ccc(-c4cccc(CN5CCN(c6ccncc6)CC5)c4)cc3)[nH]c12.O=C(O)C(F)(F)F | 100 | 99 | 50 |
| CC(C)CNCc1cccc(-c2ccc(CNc3ccc4ncccc4c3)cc2)c1.O=C(O)C(F)(F)F | 94 | 32 | 13 |
| O=C(Nc1ccc(OC2CCN(Cc3ccccc3)C2)c(Cl)c1)c1cccs1.O=C(O)C(F)(F)F (stereo not given) | 97 | 96 | 13 |
| O=C(Nc1ccc(Cl)c(C(F)(F)F)c1)Nc1ccc(Cl)c(C(F)(F)F)c1 | 94 | 96 | 1 |
| CCOc1cc(C(=O)NCC2CCN(CC3CCCCC3)CC2)ccc1-c1nc2cc(Cl)ccc2[nH]1 | 98 | 59 | 14 |
| Cc1cnc2cc3c(cc2c1N1CCN(C)CC1)NCC3 | 100 | 69 | 12 |
| Cc1c[nH]c(CCNC(=O)c2cc(-c3ccc(Cl)cc3)cs2)n1 | 100 | 7 | 12 |

| SMILES | Inhibition (Plasmodium falciparum [1]) [%] | Inhibition (Plasmodium falciparum [2]) [%] | Inhibition (HepG2) [%] |
| --- | --- | --- | --- |
| COc1cccc(Nc2nnc(SCC(=O)NNC(=O)c3ccccn3)s2)c1 | 99 | 95 | 52 |
| Cc1nc(NC(=N)N)nc2ccc(C(C)(C)C)cc12.Cl | 96 | 91 | 4 |
| CCN(CCCN1CCCCC1)c1cc(C)nc(Nc2cc(F)cc(F)c2)n1.O=C(O)C(F)(F)F | 100 | 64 | 15 |
| CC(Nc1ccc2c(c1)OCCO2)C(=O)Nc1cc(C(F)(F)F)ccc1N1CCOCC1 (stereo not given) | 98 | 70 | 0 |
| COc1cccc(C23NC(=Nc4nc5ccccc5[nH]4)NC2(c2cccc(OC)c2)NC(=Nc2nc4ccccc4[nH]2)N3)c1 (stereo not given) | 100 | 99 | 0 |
| Br.CCc1cccc(OCCCON2C(=N)N=C(N)NC2(C)C)c1 | 95 | 94 | 63 |
| Cc1ccc(Cn2ncc(N3CCC(N)CC3)c(Cl)c2=O)cc1NC(=O)Nc1ccc(-c2ccccc2)cc1.O=C(O)C(F)(F)F | 90 | 25 | 29 |
| Cl.NOCCCCOc1cc(Cl)c(Cl)cc1Cl | 92 | 5 | 6 |
| CCOC(=O)NC1=NC(=N)N(OCc2ccc(Cl)c(Cl)c2)C(C)(C)N1 | 96 | 90 | 66 |
| COc1cc(OC)c2c(c1Cl)O[C@]1(C2=O)C(=O)C(Cc2ccccc2)(Cc2ccccc2)C(=O)C[C@H]1C | 90 | 45 | 0 |
| Cc1cc(NC(=O)c2cccs2)ccc1OC1CCN(Cc2ccc(C#N)cc2)CC1.O=C(O)C(F)(F)F | 94 | 92 | 34 |
| CC(C)c1ccc(NC(=O)NCC2CCCN(CCCCCNC(=O)/C=C/c3ccc(Cl)c(Cl)c3)C2)cc1 (stereo not given) | 98 | 6 | 87 |
| CNC(=S)NCc1cnc2ccccn12 | 97 | 0 | 0 |
| CCCC(N)C(=O)NC1CCN(c2c(F)c(N)c3c(=O)c(C(=O)O)cn4c3c2Oc2ccccc2-4)C1.Cl (stereo not given) | 98 | 98 | 66 |
| COc1ccc2c(=NN=Cc3ccccc3)cc(C)[nH]c2c1 | 100 | 49 | 0 |
| Cl.O=c1nc(NCCCNCc2cc3c(Cl)cc(Cl)cc3[nH]2)[nH]c2ccccc12 | 91 | 4 | 10 |
| CC(C(=O)OCCOCn1cnc2c(=O)[nH]c(N)nc21)N(C)C(=O)OC(C)(C)C (stereo not given) | 87 | 0 | 28 |
| CN1CC[C@@H](Oc2cc(C(=O)NCc3ccc(Cl)c(Cl)c3)ccc2C(F)(F)F)C1.Cl | 88 | 4 | 8 |
| O=C(N[C@@H](CC1CCCCC1)C(=O)NC1CC1)c1ccc(O)c(-c2cccc(C(F)(F)F)c2)c1 | 99 | 47 | 0 |
| CS(=O)(=O)c1ccc(OCCCN(Cc2ccccc2C(F)(F)F)c2ccc(C#N)c(C(F)(F)F)c2)cc1 | 94 | 76 | 4 |
